Experiment in all cases: NCI-60 one-dose screen, 48 h (100 = growth as untreated, 0 = no growth, -100 = all killed)
Test [1] relates to HCT-15 colon. The conditions noted are these: 10 µM.
Test [2] deals with HT29 colon. The conditions noted are these: 10 µM.
The subject of test [3] is SNB-75 CNS. The conditions noted are these: 10 µM.
Test [4] relates to SNB-19 CNS. To be noted: 10 µM.
The test system of test [5] is U251 CNS. To be noted: 10 µM.
Test [6] relates to PC-3 prostate. The conditions noted are these: 10 µM.
In test [7] the test system is SK-MEL-5 melanoma. To be noted: 10 µM.
The test system of test [8] is UACC-62 melanoma. To be noted: 10 µM unless noted.
Test [9] concerns LOX IMVI melanoma. To be noted: 10 µM.
For test [10], the system named is SK-MEL-28 melanoma. The conditions noted are these: 10 µM.
For test [11], the system named is SK-MEL-2 melanoma. To be noted: 10 µM.
For test [12], the system named is EKVX NSCLC. To be noted: 10 µM.
The subject of test [13] is SN12C renal. To be noted: 10 µM.
Test [14] has as its system UO-31 renal. The conditions noted are these: 10 µM.
Test [15] deals with TK-10 renal. To be noted: 10 µM unless noted.
The test system of test [16] is ACHN renal. To be noted: 10 µM.
Test [17] has as its system CAKI-1 renal. To be noted: 10 µM.
In test [18] the test system is A498 renal. To be noted: 10 µM.
For test [19], the system named is CCRF-CEM leukemia. To be noted: 10 µM.
The subject of test [20] is MOLT-4 leukemia. To be noted: 10 µM.

About 83,000 compounds went through this panel and 20% of them were active in at least one assay; those are over-represented in the sample as a whole.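 Single-dose data. Exposure time 48 hours. Values below 10 considered active.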 Unmarked numbers belong to inactive results. Active and inactive are the calls of the source.

Regarding `COC(=O)c1cccc(Br)c1`, the growth in test [1] is 101%; in test [2], 115%; in [3], 96.5%; in [4], 107%; in [5], 109%; in [6], 86.4%. The growth in test [7] was 106%; in test [8], 97.2%; in [9] it was 108%; in test [10], 118%; in [11], 110%; in test [12] it was 87.1%. Further, the growth was 104% in [13]; 101% in [14]; 106% in [15]; 108% in test [16]; 102% in [17]; 86.3% in test [18]. In addition, the figures for the growth in test [19] and in [20] were 98.2% and 111%, respectively.
In the case of `CC1SC(N)=NC1=O` (stereo not given), the growth in test [1] is 114%; in [2], 128%; in test [3], 103%; in test [4], 109%; in test [5], 113%; in test [6] it was 106%. Also, the growth in test [7] is 113%; in test [8], 100%; in test [9], 104%; in test [10], 112%; in test [11] it was 111%; in test [12] it was 96.2%. Further, the growth in test [13] was 120%; in [14], 92.2%; in [15], 108%; in test [16], 108%; in [17] it was 103%; in test [18] it was 107%. For the same molecule, the growth is 99.3% in test [19] and 122% in [20].
`CCOC(=O)CCCS(C)(=O)=O`: the growth in test [1] was 104%; in test [2], 105%; in test [3] it was 86.2%; in test [4], 100%; in test [5] it was 105%; in test [6] it was 87.9%. For the same molecule, the growth in [7] was 102%; in [8], 93.7%; in test [9] it was 98.8%; in test [10], 104%; in test [11] it was 90.7%; in test [12], 113%. Moreover, the growth in [13] is 97.4%; in [14], 90.5%; in test [15], 102%; in [16], 104%; in test [17] it was 117%; in [18], 96.8%. The values for the growth in test [19] and in test [20] were 113% and 96.5%, respectively.
`Cc1cc(N)c(S(=O)(=O)O)c(N)c1`: the growth in test [1] was 105%; in [2], 111%; in test [3] it was 98.8%; in [4], 90.7%; in test [5], 98.7%; in [6] it was 85.4%. Besides, the growth in test [7] is 104%; in test [8] it was 92.4%; in test [9] it was 94%; in test [10] it was 104%; in test [11] it was 109%; in test [12], 98.9%. In addition, the growth was 93.8% in test [13]; 79.1% in [14]; 105% in test [15]; 100% in test [16]; 90.1% in test [17]; 101% in test [18]. The values for the growth in test [19] and in [20] were 98.1% and 5.11% (active), respectively.
`C1CNC(C2=NCCN2)=N1`: the growth in test [1] is 108%; in test [2] it was 102%; in [3] it was 100%; in test [4], 112%; in test [5], 102%; in test [6] it was 98.8%. The growth is 101% in test [7]; 104% in [8]; 98% in [9]; 109% in [10]; 116% in [11]; 103% in test [12]. The growth is 102% in [13]; 90.2% in test [14]; 103% in test [15]; 109% in test [16]; 99.2% in [17]; 108% in test [18]. Further, the growth in [19] was 109%; in [20], 96.4%.
Consider `CN(C)c1ccc(C(c2ccc(O)cc2)c2ccc(N(C)C)cc2)cc1`, for which the growth was 70.8% in test [1]; 86.2% in [2]; 87.3% in test [3]; 97.2% in test [4]; 98.5% in test [5]; 88.7% in test [6]. Also, the growth in test [7] is 90.5%; in [8], 79.8%; in test [9], 88%; in test [10], 101%; in test [11], 101%; in test [12] it was 91.3%. Besides, the growth in test [13] was 92%; in test [14], 81.2%; in test [15], 117%; in [16], 103%; in test [17], 93.7%; in test [18] it was 85.8%. In addition, the figures for the growth in [19] and in [20] were 96.3% and 86.4%, respectively.
As for `Cc1cccc([N+](=O)[O-])c1Cl`, the growth in [1] is 99.6%; in test [2], 112%; in test [3], 95.2%; in [4], 106%; in test [5], 102%; in test [6], 102%. Further, the growth in test [7] is 98.8%; in test [8], 105%; in test [9], 101%; in test [10], 107%; in [11] it was 109%; in [12] it was 96.8%. Moreover, the growth in test [13] is 106%; in [14], 87.3%; in [15] it was 119%; in test [16], 97.4%; in [17], 92.3%; in [18] it was 94.5%. The values for the growth in test [19] and in test [20] were 99% and 122%, respectively.
For `Cc1cc(=O)[nH]c(NN=C2CCCC2)n1`, the growth in test [1] is 106%; in [2] it was 107%; in [3] it was 89.1%; in test [4] it was 108%; in test [5] it was 120%; in [6], 80.7%. Moreover, the growth was 115% in [7]; 100% in [8]; 110% in test [9]; 113% in test [10]; 107% in test [11]; 107% in test [12]. In addition, the growth is 104% in [13]; 91.2% in test [14]; 122% in test [15]; 108% in [16]; 100% in test [17]; 129% in [18]. The growth is 102% in test [19] and 101% in [20].

Values taken from PubChem BioAssay (NCI).
